Records with an inconclusive call do not appear. Values without a mark were called inactive. The source made the active and inactive calls. Calls follow the shape of the dose curve; as a rule, active = well fitted inhibition curve with a large enough effect; inconclusive = small, poorly fitted or top-dose-only effect; inactive = flat fitted curve, though single readings scatter.
experiment: P-glycoprotein substrates identified in KB-8-5-11 adenocarcinoma cell line, qHTS therapeutic library screen (AID 1346987); settings: KB-8-5-11 (P-gp overexpressing) viability, CellTiter-Glo, 72 h; series mostly up to 44.5 µM; activity change, negative = cytotoxicity: at the top concentration; also: nearly all actives have a fitted effect of over 65% in size
Summary of the method: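 P-gp-mediated resistance screen: KB-8-5-11 cells treated 72 h with compounds in dose-response. CellTiter-Glo viability.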
% is scaled to controls: 0 for no effect and ±100 for the full control effect; potency is read from the fitted curve at half-maximal effect.

SMILES | outcome | activity change, negative = cytotoxicity | Potency
O=C(O)c1cnn(-c2nc3cc(OC(F)(F)F)c(Cl)cc3[nH]2)c1 | inactive |  | 
Cn1c(=O)cc(N2CCCC(N)C2)n(Cc2ccccc2C#N)c1=O (stereo not given) | inactive |  | 
OC[C@H]1O[C@@H](Oc2ccc(O)c3cccc(O)c23)[C@H](O)[C@@H](O)[C@@H]1O |  | 2.55% | 
C=C1CC/C=C(/CO)C(=O)C[C@@H]2[C@@H]1CC2(C)C | inactive |  | 
OCC1=CC[C@@H]2C=CO[C@@H](O[C@@H]3O[C@H](CO)[C@@H](O)[C@H](O)[C@H]3O)[C@H]12 |  | 0.201% | 
CCOc1ccc(C(Nc2ccccn2)c2ccc3ccc(C)nc3c2O)cc1C (stereo not given) |  | 3.67% | 
CC1OC(OC2C(C)OC(OC3C(OC(=O)/C=C/c4ccc(O)cc4)C(CO)OC(OC4(COC(=O)/C=C/c5ccc(O)cc5)OC(CO)C(O)C4O)C3OC3OCC(O)(CO)C3O)C(O)C2O)C(O)C(O)C1O (stereo not given) |  | 9.5% [at 9.29 µM] | 
CC1=CC(=O)OC(C)(CC(C)(O)C(=O)O)C1 (stereo not given) |  | 8.13% | 
COC(=O)[C@H](CC1C=NC=N1)NCC12CC3CC(CC(C3)C1)C2 (stereo not given in full) |  | 7.98% | 
FC(F)(F)c1cc(C(F)(F)F)c2ccc3nc(-c4nnco4)cn3c2n1 |  | 5.16% | 
CCOC(=O)c1ccnc(CNCC(=O)N(CC)CCN(C)C)c1 | inactive |  | 
COC(=O)[C@@H]1C2CC3c4[nH]c5ccccc5c4CCN3CC2CC[C@@H]1O (stereo not given in full) |  | 0.704% | 
CCCC(=O)Nc1ncnc2c1ncn2[C@@H]1O[C@@H]2COP(=O)(O)O[C@H]2[C@H]1OC(=O)CCC |  | 17.7% | 
Cc1[nH]cnc1C1CCN(c2nc3cccc4c3n2CCC4=O)CC1 | inactive |  | 
CC(C)=CCC[C@](C)(O[C@@H]1O[C@H](CO[C@@H]2OC[C@@H](O)[C@H](O)[C@H]2O)[C@@H](O)[C@H](O)[C@H]1O)[C@H]1CC[C@]2(C)[C@@H]1[C@H](O)C[C@@H]1[C@@]3(C)CC[C@H](O[C@@H]4O[C@H](CO)[C@@H](O)[C@H](O)[C@H]4O[C@@H]4O[C@H](CO)[C@@H](O)[C@H](O)[C@H]4O)C(C)(C)[C@@H]3CC[C@]12C |  | 4.02% [at 17.3 µM] | 
CC1(C)O[C@]23C[C@H]1C[C@H](OC(=O)c1ccoc1)[C@]2(C)[C@@H](OC(=O)c1ccoc1)CCC3(C)O (stereo not given in full) |  | 1.91% [at 17.3 µM] | 
C=C[C@](C)(CC/C=C(\C)C(=O)O)O[C@@H]1OC[C@H](O)[C@H](O)[C@H]1O | inactive |  | 
CC[C@@H](C(=O)O)[C@@H]1O[C@@H]([C@@H](C)[C@H](O)[C@H](C)C(=O)[C@H](CC)[C@H]2O[C@]3(C=C[C@@H](O)[C@]4(CC[C@@](C)([C@H]5CC[C@](O)(CC)[C@H](C)O5)O4)O3)[C@H](C)C[C@@H]2C)[C@@H](C)C[C@@H]1C |  |  | 2310 nM (active)
CC[C@H]1OC(=O)[C@H](C)[C@@H](O[C@H]2C[C@@](C)(OC)[C@@H](O)[C@H](C)O2)[C@H](C)[C@@H](O[C@@H]2O[C@H](C)C[C@H](N(C)C)[C@H]2O)[C@](C)(O)C[C@@H](C)/C(=N\OCOCCOC)[C@H](C)[C@@H](O)[C@]1(C)O |  | -9.36% [at 17.3 µM] | 
CC(C)(O)C1=CCC23COC(C2)C(O)(C(=O)O)CCC13 (stereo not given) | inactive |  | 

SMILES | outcome | activity change, negative = cytotoxicity | Potency
O=C(NC[C@H](O)CN1CCc2ccccc2C1)c1cc(NC2COC2)ncn1 |  | 1.23% | 
CCC(CC)n1ccc2c(C(=O)NCc3c(C)cc(C)[nH]c3=O)cc(C#N)cc21 |  | -10.5% | 
C[C@H](NCc1ccc(OCc2ccccc2F)cc1)C(N)=O | inactive |  | 
COc1cc(/C=C/CO)ccc1O[C@@H]1O[C@H](CO)[C@@H](O)[C@H](O)[C@H]1O |  | 9.81% | 
Cn1ccnc1CCOC(c1cc2nccc(C(=O)O)c2[nH]1)c1ccccc1Cl (stereo not given) | inactive |  | 
CCOc1ccc2c(c1)C(C)=CC(C)(C)N2 |  | -14.8% | 
CCN[C@@H]1C[C@H](N)[C@@H](O[C@H]2OC(CN)=CC[C@H]2N)[C@H](O)[C@H]1O[C@H]1OC[C@](C)(O)[C@H](NC)[C@H]1O |  |  | inactive
C1CCN2CC3C[C@@H](CN4CCCC[C@@H]34)[C@H]2C1 | inactive |  | 
CC(C)(O)c1ccc2c(c1)C(O)CC1C(C)(C(=O)O)CCCC21C (stereo not given) |  | 4.29% | 
C/C=C1\[C@H](O[C@@H]2O[C@H](CO)[C@@H](O)[C@H](O)[C@H]2O)OC=C(C(=O)OC)[C@H]1CC(=O)OC | inactive [at 17.3 µM] |  | 
C[C@@H]1O[C@@H](O[C@H]2[C@H](O[C@H]3CO[C@@H](O[C@H]4CC[C@@]5(C)C(CC[C@]6(C)C5CC[C@]57OC[C@@]8(CC[C@](C)(CO)CC85)[C@H](O)C[C@]76C)C4(C)C)[C@H](O[C@@H]4O[C@H](CO)[C@@H](O)[C@H](O)[C@H]4O)[C@H]3O)O[C@H](CO)[C@@H](O)[C@@H]2O)[C@H](O)[C@H](O)[C@H]1O (stereo not given in full) |  | 8.31% [at 9.29 µM] | 
CC/C=C\C[C@H]1C(=O)C=C[C@@H]1CCCCCCCC(=O)O | inactive |  | 
CC(C)(OC1OC(CO)C(O)C(O)C1O)C1CCC(O)(CO)C2CC(O)C(C)(O)C2C1 (stereo not given) |  | 3.63% [at 17.3 µM] | 
C[C@@H]1CC[C@]2(C)C3(C)CC[C@@]2(OC3=O)[C@@]12C[C@H](c1ccoc1)OC2=O |  | 8.46% | 
CCCCCCCCCCCCCCCC(=O)OCC(COC(=O)CCCCCCCCCCCCCCC)OC(=O)CCCCCCCCCCCCCCC |  | -9.26% | 
CC(=O)N(CC(C)C(=O)O)c1c(I)cc(I)c(N)c1I (stereo not given) |  | -13.9% [at 17.3 µM] | 
CC(C)[C@H]1CCC(CO)=C[C@@H]1/C=C(\CO)C(=O)O |  | 8.69% | 
C=C[C@H]1[C@H](O[C@@H]2O[C@H](CO)[C@@H](O)[C@H](O)[C@H]2O)OC=C2C(=O)OCC[C@]21O | inactive |  | 
CCn1nnnc1NCc1ccc(C(C)C)cc1 | inactive |  | 
COc1cc(/C=C/C(=O)OC2CC3CCC2(C)C3(C)C)ccc1O (stereo not given) |  | 7.16% | 

— PubChem BioAssay (NCATS)
